These results are taken from PubChem BioAssay (EPA / NIEHS).

The structures appear in SMILES notation. More than one record can exist for a structure, and the calls need not agree. The source made the active and inactive calls. The calls were made as follows: active = hit-call score of the fitted dose curve at least 0.9, where 1 is the maximum; inactive = score below 0.9.

This test in a line: CCTE_Shafer_MEA_acute_burst_percentage_std: CCTE's Neural Acute Assay for Standard Deviation of Burst Percentage, Shafer Lab (AID 2284018).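 Also: fitted in the negative direction so actives lower burst percentage SD.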 On the procedure: CCTE_Shafer_MEA_acute assay is conducted using Axion Biosystems 48 well microelectrode array (MEA) plates and Maestro recording system. Each well of the MEA plate contains a grid of 16 microelectrodes embedded in the culture surface. Electrically active cells, such as neurons, can be cultured over the electrodes, and electrical activity in these cells can be recorded extracellularly. The spontaneous firing of neurons is captured from each electrode on a microsecond timescale providing both temporally and spatially precise data. […] The CCTE_Shafer_MEA_acute assay uses primary cultures of rat cortical neurons. As these cultures mature over time, neural networks develop functional activity and form cohesive networks in which electrical activity can be highly coordinated. Baseline 40-minute recordings are made on days post-plating 13 or 15, followed by a secondary 40-minute recording after chemical exposure.CCTE_Shafer_MEA_acute_burst_percentage_std is a component of the CCTE_Shafer_MEA_acute assay. It measures the percentage of spikes (action potential firing) in a single-electrode burst (temporally-clustered groups of spikes) as the number of spikes in bursts divided by the total number of spikes during a recording in a microelectrode array (MEA) using Axion Biosystems Maestro 768 channel amplifier with the AxIS adaptive spike detector. The standard deviation of the burst percentages across electrodes is calculated to report a well-level value. The recordings before and after chemical treatment are used to calculate a percent change in the standard deviation of the burst percentage in each well.Data from the assay component CCTE_Shafer_MEA_acute_burst_percentage_std was analyzed into 1 assay endpoint. This assay endpoint, CCTE_Shafer_MEA_acute_burst_percentage_std, was analyzed in the negative analysis fitting direction relative to DMSO as the negative control and baseline of activity. Using a type of functional reporter, gain or loss-of-signal activity can be used to understand electrical activity.
Spontaneous activity in the cortical cultures was recorded using an Axion Biosystems Maestro 768 channel amplifier and Axion Integrated Studios (AxIS) v1.8 (or later) software. The amplifier recorded from all channels simultaneously (gain = 1200 x; sampling rate = 12.5 kHz/channel): raw signals were filtered with a Butterworth band-pass filter (300-5000 Hz), which filters out slower local field potentials leaving only fast potentials, i.e., "spikes", arising from extracellular currents associated with action potentials (Pine 2006; Wheeler and Nam 2011). On-line spike detection of filtered signals was conducted with the AxIS adaptive spike detector, using a threshold of 8x the root mean squared (rms) noise on each channel. Any electrodes with rms noise levels greater than 5 uV were grounded (e.g., no data were recorded). Once grounded, an electrode was grounded for the duration of the experiment. All recordings were conducted at 37 C. Wells were deemed usable if on the day of the exposure >/= 10 electrodes were active (defined as >/= 5 spikes/min). On DIV 13 or 15, a minimum of three wells from one cortical culture preparation were treated with each compound (0.03-40 uM). Prior to recording baseline activity, each mwMEA plate was placed in the Maestro at 37 C and allowed to sit for 20 min while firing rates stabilized. Baseline activity (40 min) was recorded before the addition of each compound. An additional 40 min of spontaneous activity was recorded in the presence of each compound. Changes in network parameters relative to baseline were assessed following compound treatment.
For `CC[C@H]1CC[C@H](NCc2cc3c(cc2OC)[C@H]2C[C@H]2C(=O)N3C)[C@H](c2ccccc2)N1`, the call was inactive.

Broadly, the AC50 is the concentration at which the activity in the assay is half-maximal. On to `O=P(OC(CCl)CCl)(OC(CCl)CCl)OC(CCl)CCl`, for which the AC50 was 31.6 µM (active) and the outcome was inactive.

With `Cn1c(=O)c2c(ncn2C)n(C)c1=O`, the AC50 was 20 µM (active).

Take `CCCCCCc1ccc(O)cc1O`: the concentration at half-maximal activity (AC50) is 27.8 µM (active).

Take `CCCCCCCCCCCCc1ccccc1`: the compound was called inactive.

For the compound `COc1ccc2sc(C(=O)Nc3nnn[nH]3)c(OC(C)C)c2c1`, the compound was classed as inactive.

As for `On1ccccc1=S`, the compound was called inactive.

`COc1cccc(-c2ccc(/C=C\CN3CCCCCC3)cc2Cl)c1`: the outcome was inactive.

On to `CCC(C)(C)C(=O)O[C@H]1C[C@@H](C)C=C2C=C[C@H](C)[C@H](CC[C@@H]3C[C@@H](O)CC(=O)O3)[C@H]21`, for which the compound was called inactive.

Regarding `Cn1cnc([N+](=O)[O-])c1Sc1ncnc2nc[nH]c12`, the call was inactive.

As for `CC(C)=CCCC(C)=CC=O`, the compound was called inactive.

Take `CCCN(C1CCN(C(=O)C2CCNCC2)CC1)[C@@H]1CCc2ccc(OC)cc2C1`: the AC50 is 33.1 µM (active).

For the compound `CCCCC(CC)COC(=O)CCCCCCCCC(=O)OCC(CC)CCCC` (centres undefined), the call was inactive.

With `O=C(O)CCN(C1(C(=O)NO)CCCC1)S(=O)(=O)c1ccc(Oc2ccc(F)cc2)cc1`, the compound was called inactive.

On to `CCOC(=O)c1ccc(C2CCC(NC[C@H](O)COc3ccc(O)c(NS(C)(=O)=O)c3)CC2)cc1` (some centres undefined), for which the result was inactive.

Turning to `Cc1[nH]cnc1C[C@H]1CCc2c(C)c3ccccc3n2C1=O`, the result was inactive.

For the compound `O=C(O)c1cc(N=Nc2ccc(S(=O)(=O)Nc3ccccn3)cc2)ccc1O`, the call was inactive.

In the case of `CC[C@H]1OC(=O)[C@H](C)[C@@H](O[C@H]2C[C@@](C)(OC)[C@@H](O)[C@H](C)O2)[C@H](C)[C@@H](O[C@@H]2O[C@H](C)C[C@H](N(C)C)[C@H]2O)[C@](C)(O)C[C@@H](C)C(=O)[C@H](C)[C@@H](O)[C@]1(C)O`, the outcome was inactive.
